In PubChem BioAssay (NCI) one finds growth data, which are given here for 15 compounds.

Compounds without any hit were thinned out: in the full panel of roughly 83,000, 20% have a hit.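 Values shown are percent growth following 48 h exposure of cells in 96-well plates to a single concentration of compound; below 10 was considered active.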 Unmarked numbers belong to inactive results. Active and inactive are the calls of the source.

Among the test systems are DU-145 prostate; MALME-3M melanoma; MDA-MB-231 breast; RXF 393 renal; SF-268 CNS; SF-295 CNS; SF-539 CNS; UACC-257 melanoma; M14 melanoma; K-562 leukemia.
Holding throughout (test): NCI-60 one-dose screen, 48 h (100 = growth as untreated, 0 = no growth, -100 = all killed)
What all share (details): 10 µM unless noted

As to `O=C1C=C2C(=CCOC2O)O1` (centres undefined), the growth in the test with DU-145 prostate was 9.48% (active); in the test with MALME-3M melanoma, -28.5% (active); in the test with MDA-MB-231 breast it was 66%; in the test with RXF 393 renal, -74.8% (active); in the test on SF-268 CNS, 3.53% (active); in the test on SF-295 CNS, 89%. Further, the growth in the test on SF-539 CNS was -33.6% (active); in the test with UACC-257 melanoma, -22.1% (active); with M14 melanoma, -18.9% (active).
Take `Nc1ccc(OCCNS(=O)(=O)c2cccc(S(=O)(=O)F)c2)c(Cl)c1`: the growth is 95.1% with K-562 leukemia; 86.2% in the test with MALME-3M melanoma; 100% with MDA-MB-231 breast; 102% in the test with SF-268 CNS; 89.2% in the test on SF-295 CNS; 93.5% in the test with SF-539 CNS. The growth in the test on UACC-257 melanoma was 75.4%; in the test on M14 melanoma it was 97.3%.
As for `O=C([O][Hg][CH2]C1COCC([CH2][Hg][O]C(=O)c2ccccc2)O1)c1ccccc1` (centres undefined), the growth in the test on K-562 leukemia is 4.71% (active); in the test with MALME-3M melanoma, -80.5% (active); in the test on MDA-MB-231 breast it was 105%; in the test with RXF 393 renal it was 87.5%; in the test on SF-268 CNS it was 104%; in the test on SF-295 CNS, 96.8%. For the same compound, the growth was 113% in the test on SF-539 CNS, -69.4% (active) in the test with UACC-257 melanoma and 71.7% in the test with M14 melanoma.
As to `CCOC(=O)N1CC1`, the growth was 110% in the test on DU-145 prostate; 108% in the test with MALME-3M melanoma; 99.2% with MDA-MB-231 breast; 106% in the test on RXF 393 renal; 98.6% with SF-268 CNS; 97.8% in the test on SF-295 CNS. For the same compound, the growth is 103% with SF-539 CNS, 101% in the test on UACC-257 melanoma and 96.5% with M14 melanoma.
In the case of `O=C(N/N=C\c1ccc(N(CCCl)CCCl)cc1)c1cccc([N+](=O)[O-])c1`, the growth was 85.9% in the test with DU-145 prostate; 100% in the test with MALME-3M melanoma; 89.2% in the test on MDA-MB-231 breast; 98.5% with RXF 393 renal; 76.7% in the test on SF-268 CNS; 88.4% in the test with SF-295 CNS. In addition, the growth in the test on SF-539 CNS is 81%; with UACC-257 melanoma, 92.7%; with M14 melanoma it was 110%.
With `CC(=O)O[C@H]1CC[C@]2(C)[C@H]3CC[C@]4(C)[C@@H](OC(C)=O)CC[C@H]4[C@@H]3[C@@H](C)[C@]2(O)C1`, the growth in the test on DU-145 prostate was 107%; with K-562 leukemia, 85.1%; in the test with MDA-MB-231 breast, 108%; with RXF 393 renal it was 114%; in the test on SF-268 CNS, 112%; with SF-539 CNS, 99.6%. The growth in the test with UACC-257 melanoma is 127%; with M14 melanoma, 109%.
Take `O=c1[nH]c2ccc([N+](=O)[O-])cc2c(=O)o1`: the growth with DU-145 prostate is 117%; in the test with MALME-3M melanoma, 106%; in the test on MDA-MB-231 breast, 107%; in the test on RXF 393 renal, 101%; in the test with SF-295 CNS, 105%; in the test on SF-539 CNS, 102%. Moreover, the growth is 104% in the test with UACC-257 melanoma and 108% in the test with M14 melanoma.
For the compound `Cc1c2cc(Cl)c3ccccc3c2c[n+]2ccccc12`, the growth was 78.3% with DU-145 prostate; -16.2% (active) in the test with MALME-3M melanoma; 82.5% with MDA-MB-231 breast; -36.3% (active) in the test on SF-268 CNS; 18.3% in the test with SF-295 CNS; 26.3% in the test with SF-539 CNS. Besides, the growth with M14 melanoma is 47.5%.
On to `CC1(C)N=C(N)N=C(N)N1c1ccc(CCC(=O)Nc2ccc(S(=O)(=O)F)cc2)c(Cl)c1`, for which the growth with DU-145 prostate was 40.2%; with MALME-3M melanoma it was 83.1%; in the test on MDA-MB-231 breast, 51.7%; with SF-268 CNS, 28.1%; with SF-295 CNS it was 30%; with SF-539 CNS, 11.9%. In the test on M14 melanoma, the growth is 23.4%.
As for `COC(=O)[C@@H](NC(=O)c1cn(CCC2CCCCC2)c2ccccc12)C(C)(C)C`, the growth with DU-145 prostate is 81.7%; with MALME-3M melanoma, 106%; in the test on MDA-MB-231 breast, 70.1%; with RXF 393 renal, 83.9%; with SF-268 CNS, 68.5%; in the test on SF-295 CNS, 60.2%. For the same compound, the values for the growth with SF-539 CNS, with UACC-257 melanoma and in the test with M14 melanoma were 88.1%, 73% and 59.4%, respectively.
Turning to `COc1cc(/C=N/C2=C(C#N)C(c3ccco3)c3c(c4cc(C)ccc4oc3=O)O2)cc(OC)c1OC` (centres undefined), the growth in the test on DU-145 prostate was 107%; in the test with MALME-3M melanoma it was 97.2%; in the test on MDA-MB-231 breast it was 95.6%; in the test with SF-268 CNS, 95.2%; in the test with SF-295 CNS it was 92.2%; in the test with SF-539 CNS it was 90.8%. Moreover, the growth in the test on UACC-257 melanoma is 94.2%; in the test with M14 melanoma, 93.4%.
On to `Cc1sc2c(c1C)C(c1ccc(Cl)cc1)=N[C@@H](CC(=O)OC(C)(C)C)c1nnc(C)n1-2`, for which the growth is 57% in the test on DU-145 prostate; 57% with MALME-3M melanoma; 42.8% in the test with MDA-MB-231 breast; 51% with SF-268 CNS; 37.6% in the test with SF-295 CNS; 37.5% in the test with SF-539 CNS. Further, the figures for the growth with UACC-257 melanoma and in the test with M14 melanoma were 58.1% and 43%, respectively.
`Cc1cc(NC(=O)NCc2ccc(N3C(N)=NC(N)=NC3(C)C)cc2)ccc1S(=O)(=O)F`: the growth was 42.7% in the test on DU-145 prostate; 56.9% in the test with MALME-3M melanoma; 58.5% in the test on MDA-MB-231 breast; 31.6% with SF-268 CNS; 27.9% in the test on SF-295 CNS; 19.5% in the test with SF-539 CNS. Also, in the test on M14 melanoma, the growth was 29.5%.
With `COc1ccc(/C=C\c2cc(OC)c(OC)c(OC)c2)cc1NC(=O)/C=C/c1ccc(OC)c(OC)c1`, the growth with DU-145 prostate is 15.9%; with MALME-3M melanoma, 51.7%; in the test with MDA-MB-231 breast it was 58.6%; with RXF 393 renal, -15.1% (active); with SF-268 CNS it was 41.7%; with SF-295 CNS it was 5.37% (active). Also, the growth in the test with SF-539 CNS was 2.69% (active); in the test on UACC-257 melanoma, 73.9%; in the test with M14 melanoma it was 23.4%.
As to `COc1ccc(N(CC(=O)NCCC[Te]c2ccccc2)C(=O)CCSC2=C(C)C(=O)c3ccccc3C2=O)cc1`, the growth is -10.1% (active) in the test with DU-145 prostate; -11.7% (active) in the test with MALME-3M melanoma; -61.6% (active) in the test on MDA-MB-231 breast; -26.5% (active) in the test with RXF 393 renal; 3.17% (active) with SF-268 CNS; -50.1% (active) in the test on SF-295 CNS. For the same compound, the growth was -62.6% (active) with SF-539 CNS, 0.434% (active) in the test on UACC-257 melanoma and -38.3% (active) in the test with M14 melanoma.
